Test results from PubChem BioAssay AID1159580 (chemical genetic matrix, 2015).
In all, about 5,500 compounds went through this assay and about 2,000 (36%) were called active. Another 18% or so got no clear call; they are omitted. No stated cut-off is given here; in the data, active means normalized growth mostly below about 0.91 (no sharp cut-off); inconclusive means no clear call, values can overlap the other calls; inactive means mostly above about 0.92. The list shows a part of the results.

Assay: chemical genetic growth profiling, strain panel (AID 1159580);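 further: tested at 20 µM; growth read once vehicle control cultures reached saturation at 30 °C; 1 = growth at the plate median or of vehicle wells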
Details: S. cerevisiae deletion strains, growth OD

Measured: normalized growth

CCN(CC)CCNC(C(=O)OCCC(C)C)c1ccccc1 (stereo unspecified)
inactive: locus YHR030C, strain SLT2, stronger effect = lower value 0.984 | locus YHR079C, strain IRE1, stronger effect = lower value 0.986 | locus YJL095W, strain BCK1, stronger effect = lower value 0.979 | locus YJR066W, strain TOR1, stronger effect = lower value 0.913 | locus YLR113W, strain HOG1, stronger effect = lower value 1.03 | locus YNL183C, strain NPR1, stronger effect = lower value 0.916 | locus YOR231W, strain MKK1, stronger effect = lower value 0.978 | locus YPL256C, strain CLN2, stronger effect = lower value 0.964

O=[N+]([O-])c1ccc2nc(N3CCNCC3)ccc2c1
inactive: locus YAL013W, strain DEP1, stronger effect = lower value 0.999 | locus YAL040C, strain CLN3, stronger effect = lower value 0.985 | locus YCL061C, strain MRC1 (second series), stronger effect = lower value 0.995 | locus YDR150W, strain NUM1, stronger effect = lower value 0.994 | locus YDR363W, strain ESC2, stronger effect = lower value 1.04 | locus YER002W, strain NOP16, stronger effect = lower value 1.01 | locus YGR078C, strain PAC10, stronger effect = lower value 1 | locus YMR307W, strain GAS1, stronger effect = lower value 1 | locus YNL175C, strain NOP13, stronger effect = lower value 1 | locus YNL197C, strain WHI3, stronger effect = lower value 1 | locus YNL224C, strain SQS1, stronger effect = lower value 1.01 | locus YOR083W, strain WHI5 (second series), stronger effect = lower value 1.01 | locus YPL241C, strain CIN2, stronger effect = lower value 1.01
